Substitutions are numbered along the chain they refer to.
Tests used:
Assay in all cases: protein-binding microarray (PBM); PBM: ~300 nM protein, 6 mM HEPES pH 7.8, 80 mM KCl, 0.5 mM EDTA, 0.5 mM EGTA, 6% glycerol, 35 ng/ul poly-dIdC, 1% milk, 1 h, room temperature; Ap Aiptasia and Nv Nematostella (sea anemones) / Co Capsaspora / Aq Amphimedon (sponge) / Dm Drosophila / Hu human; RHD is the Rel homology domain; high values mean tight binding
Details in all cases: dsDNA, one strand shown
[1] = target: T1, GST-Ap-NF-kB RHD (Exaiptasia pallida (Aiptasia), UniProt A0A913YAJ5 2-422)
T1 sequence: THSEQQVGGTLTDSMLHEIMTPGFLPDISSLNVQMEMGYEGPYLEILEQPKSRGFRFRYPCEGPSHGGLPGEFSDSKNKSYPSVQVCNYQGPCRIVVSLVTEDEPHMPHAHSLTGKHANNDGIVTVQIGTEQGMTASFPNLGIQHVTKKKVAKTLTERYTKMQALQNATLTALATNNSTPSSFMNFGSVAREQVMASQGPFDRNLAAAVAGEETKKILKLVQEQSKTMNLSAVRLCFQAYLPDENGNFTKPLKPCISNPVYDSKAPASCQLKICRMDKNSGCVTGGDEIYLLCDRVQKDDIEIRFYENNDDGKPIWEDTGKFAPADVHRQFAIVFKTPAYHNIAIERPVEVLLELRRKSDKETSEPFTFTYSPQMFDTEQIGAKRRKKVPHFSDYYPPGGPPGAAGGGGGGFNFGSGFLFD

[2] = target: T2, GST-Nv-NF-kB (Cys allele) (Nematostella vectensis, UniProt E5G601 2-411)
T2 sequence: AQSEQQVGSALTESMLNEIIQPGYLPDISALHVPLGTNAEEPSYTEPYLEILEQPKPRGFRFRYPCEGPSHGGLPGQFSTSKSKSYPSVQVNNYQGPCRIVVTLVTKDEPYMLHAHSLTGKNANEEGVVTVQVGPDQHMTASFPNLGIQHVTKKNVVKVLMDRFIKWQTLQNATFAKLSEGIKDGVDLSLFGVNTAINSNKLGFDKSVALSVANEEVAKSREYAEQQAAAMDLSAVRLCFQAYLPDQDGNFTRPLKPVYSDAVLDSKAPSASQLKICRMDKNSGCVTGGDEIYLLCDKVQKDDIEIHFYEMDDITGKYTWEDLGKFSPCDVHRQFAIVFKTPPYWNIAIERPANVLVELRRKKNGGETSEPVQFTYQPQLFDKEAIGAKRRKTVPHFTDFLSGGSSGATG

[3] = target: T3, GST-Nv-NF-kB (Ser allele) (Nematostella vectensis, UniProt A7UNT2 2-411)
T3 sequence: T2 sequence with Q21R, C66S, S207N, E215Q, V217A, E225K, A268E, D399E

[4] = target: T4, GST-Co-NF-kB (Capsaspora owczarzaki, UniProt F1ARL5 200-546)
T4 sequence: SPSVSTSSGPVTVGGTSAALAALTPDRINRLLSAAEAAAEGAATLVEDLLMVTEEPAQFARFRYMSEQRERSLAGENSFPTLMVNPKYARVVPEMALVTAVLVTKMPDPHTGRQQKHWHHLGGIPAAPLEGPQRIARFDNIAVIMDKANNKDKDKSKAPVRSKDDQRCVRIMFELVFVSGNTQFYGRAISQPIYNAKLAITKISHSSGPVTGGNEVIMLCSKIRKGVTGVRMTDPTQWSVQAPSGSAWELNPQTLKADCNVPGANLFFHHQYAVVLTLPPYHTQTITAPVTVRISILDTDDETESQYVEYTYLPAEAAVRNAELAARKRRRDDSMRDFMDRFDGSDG

[5] = target: T5, GST-Dm-Relish (Drosophila melanogaster, UniProt Q94527 99-473)
T5 sequence: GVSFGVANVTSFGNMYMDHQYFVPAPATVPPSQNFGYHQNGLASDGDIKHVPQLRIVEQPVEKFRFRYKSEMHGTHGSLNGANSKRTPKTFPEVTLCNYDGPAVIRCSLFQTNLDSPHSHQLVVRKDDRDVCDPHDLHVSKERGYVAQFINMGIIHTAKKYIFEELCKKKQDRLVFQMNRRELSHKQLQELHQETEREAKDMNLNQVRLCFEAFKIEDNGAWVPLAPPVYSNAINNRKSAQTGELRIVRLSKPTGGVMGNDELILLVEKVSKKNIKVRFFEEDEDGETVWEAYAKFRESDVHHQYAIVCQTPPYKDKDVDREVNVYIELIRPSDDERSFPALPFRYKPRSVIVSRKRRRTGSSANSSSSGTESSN

[6] = target: T6, GST-Aq-NF-kB (Amphimedon queenslandica, UniProt A9Y5G7 2-389)
T6 sequence: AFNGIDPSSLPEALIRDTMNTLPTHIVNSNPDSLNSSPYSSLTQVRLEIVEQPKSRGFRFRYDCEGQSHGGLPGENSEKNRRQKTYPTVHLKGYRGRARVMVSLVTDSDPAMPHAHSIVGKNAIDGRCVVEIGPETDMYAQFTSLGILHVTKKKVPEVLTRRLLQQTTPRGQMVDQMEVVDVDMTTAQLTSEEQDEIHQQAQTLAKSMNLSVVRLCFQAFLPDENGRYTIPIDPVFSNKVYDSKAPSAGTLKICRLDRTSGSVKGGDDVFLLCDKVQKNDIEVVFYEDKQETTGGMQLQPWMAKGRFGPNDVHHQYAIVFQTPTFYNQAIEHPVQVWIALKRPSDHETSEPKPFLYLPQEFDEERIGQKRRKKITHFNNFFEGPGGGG

[7] = target: GST-Hu-p50 (Homo sapiens, UniProt P19838 7-356)
Chain of GST-Hu-p50 (P19838 7-356): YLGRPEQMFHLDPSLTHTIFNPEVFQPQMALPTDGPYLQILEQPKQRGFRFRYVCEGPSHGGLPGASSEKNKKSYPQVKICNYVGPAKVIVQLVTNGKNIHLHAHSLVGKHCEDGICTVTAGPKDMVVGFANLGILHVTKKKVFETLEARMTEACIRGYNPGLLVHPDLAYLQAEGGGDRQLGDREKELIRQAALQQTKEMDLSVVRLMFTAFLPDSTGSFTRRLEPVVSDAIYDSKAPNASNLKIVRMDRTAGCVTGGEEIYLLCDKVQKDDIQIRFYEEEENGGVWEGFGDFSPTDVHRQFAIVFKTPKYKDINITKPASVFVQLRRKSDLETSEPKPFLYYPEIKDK

CCGATTAACATCAGTAAATCCCATGATGTTAATCGGGTCTTGATTCGCTTGACGCTGCTG
binding signal [1]: 1.49 z-score
binding signal [2]: 1.09 z-score
binding signal [3]: 1.18 z-score
binding signal [4]: 1.48 z-score
binding signal [5]: 7.4 z-score
binding signal [6]: 2.3 z-score
binding signal [7]: 1.94 z-score

CCGATTAACATCAAGGGGAATAATGATGTTAATCGGGTCTTGATTCGCTTGACGCTGCTG
binding signal [1]: 5.34 z-score
binding signal [2]: 8.01 z-score
binding signal [3]: 8.1 z-score
binding signal [4]: 7.2 z-score
binding signal [5]: 4.17 z-score
binding signal [6]: 5.64 z-score
binding signal [7]: 5.62 z-score

CCGATTAACATCAACATTACCCCTGATGTTAATCGGGTCTTGATTCGCTTGACGCTGCTG
binding signal [1]: 2.39 z-score
binding signal [2]: 2.88 z-score
binding signal [3]: 3.43 z-score
binding signal [4]: 4.07 z-score
binding signal [5]: 1.42 z-score
binding signal [6]: 2.86 z-score
binding signal [7]: 3.24 z-score

CCGATTAACATCAGGGAAAAGTATGATGTTAATCGGGTCTTGATTCGCTTGACGCTGCTG
binding signal [1]: 3.35 z-score
binding signal [2]: 4.5 z-score
binding signal [3]: 6.25 z-score
binding signal [4]: 4.73 z-score
binding signal [5]: 1.56 z-score
binding signal [6]: 3.86 z-score
binding signal [7]: 2.97 z-score

CCGATTAACATCAAAAATCCCCGTGATGTTAATCGGGTCTTGATTCGCTTGACGCTGCTG
binding signal [1]: 9.77 z-score
binding signal [2]: 10.8 z-score
binding signal [3]: 11.1 z-score
binding signal [4]: 6.22 z-score
binding signal [5]: 10.1 z-score
binding signal [6]: 8.1 z-score
binding signal [7]: 7.67 z-score

CCGATTAACATCAGGACAGCCCCTGATGTTAATCGGGTCTTGATTCGCTTGACGCTGCTG
binding signal [1]: 3.75 z-score
binding signal [2]: 5.09 z-score
binding signal [3]: 2.05 z-score
binding signal [4]: 1.05 z-score
binding signal [5]: 2.67 z-score
binding signal [6]: 6.62 z-score
binding signal [7]: 4.14 z-score

CCGATTAACATCATTCCCGGGAATGATGTTAATCGGGTCTTGATTCGCTTGACGCTGCTG
binding signal [1]: 2.49 z-score
binding signal [2]: 4.09 z-score
binding signal [3]: 3.45 z-score
binding signal [4]: 5.77 z-score
binding signal [5]: 1.81 z-score
binding signal [6]: 3.95 z-score
binding signal [7]: 2.31 z-score

CCGATTAACATCACGGGAAAATCTGATGTTAATCGGGTCTTGATTCGCTTGACGCTGCTG
binding signal [1]: 3.98 z-score
binding signal [2]: 5.79 z-score
binding signal [3]: 6.4 z-score
binding signal [4]: 5.43 z-score
binding signal [5]: 2.07 z-score
binding signal [6]: 5.16 z-score
binding signal [7]: 3.87 z-score

CCGATTAACATCAAGGGAATTTATGATGTTAATCGGGTCTTGATTCGCTTGACGCTGCTG
binding signal [1]: 4.54 z-score
binding signal [2]: 7.59 z-score
binding signal [3]: 7.58 z-score
binding signal [4]: 3.54 z-score
binding signal [5]: 4.78 z-score
binding signal [6]: 5.69 z-score
binding signal [7]: 5.62 z-score

CCGATTAACATCAATAATCCCCCTGATGTTAATCGGGTCTTGATTCGCTTGACGCTGCTG
binding signal [1]: 8.84 z-score
binding signal [2]: 8.72 z-score
binding signal [3]: 9.49 z-score
binding signal [4]: 6.87 z-score
binding signal [5]: 8.23 z-score
binding signal [6]: 7.52 z-score
binding signal [7]: 7.52 z-score

CCGATTAACATCAGGGGGTGGTATGATGTTAATCGGGTCTTGATTCGCTTGACGCTGCTG
binding signal [1]: 3.21 z-score
binding signal [2]: 2.77 z-score
binding signal [3]: 3.98 z-score
binding signal [4]: 2.91 z-score
binding signal [5]: 2.01 z-score
binding signal [6]: 3.38 z-score
binding signal [7]: 3.67 z-score

CCGATTAACATCACGAATTTCCCTGATGTTAATCGGGTCTTGATTCGCTTGACGCTGCTG
binding signal [1]: 4.28 z-score
binding signal [2]: 5.72 z-score
binding signal [3]: 6.67 z-score
binding signal [4]: 4.33 z-score
binding signal [5]: 2.13 z-score
binding signal [6]: 5.22 z-score
binding signal [7]: 4.46 z-score

— PMC5700166
